# Experimental data from PubChem BioAssay (NCATS).
# Where “and” joins values, the source holds several entries; their conditions need not be identical. Equal entries are not always repeated. Inconclusive results are not listed. A number with no mark means an inactive call. Calls of active or inactive are those of the source. The call rests on the fitted dose curve; in most records, active means well fitted inhibition curve with a large enough effect; inconclusive means small, poorly fitted or top-dose-only effect; inactive means no such curve, though single readings can be large or run the other way. Where a SMILES comes first, the peptide text is derived from it. Bridges are numbered along the chain shown (N, C = ends). [ ]: non-standard residue; d: D form. NMeY = CN[CH](Cc1ccc(O)cc1)C(=O)O
# Experiment: Primary qHTS for inhibitors of nuclear receptor binding SET domain protein 2 (NSD2) in an RCH-ACV wild type WT cells (2C) (AID 1645877); further: nearly all actives have a fitted effect of over 70% in size
# Settings: RCH-ACV (leukaemia line) NSD2 WT (2C) viability, CellTiter-Glo, 72 h; series mostly up to 44.9 µM; activity change, negative = cell killing: at the top concentration
# On the % scale 0 is the no-effect control and ±100 the full control effect; potency means the concentration at half of the fitted maximal effect.
Compound,outcome,Potency,"activity change, negative = cell killing"
CC1=CCC(C(C)(C)O[C@@H]2O[C@H](CO[C@@H]3O[C@@H](C)[C@H](O)[C@@H](O)[C@H]3O)[C@@H](O)[C@H](O)[C@H]2O)CC1 (stereo partly specified),inactive [at 17.3 µM],–,–
COC(C(=O)N1Cc2[nH]nc(NC(=O)c3ccc(N4CCN(C)CC4)cc3)c2C1)c1ccccc1 (stereo unspecified),–,45.9 nM (active),–
CCCCNc1ncc2c(-c3ccc(CN4CCN(C)CC4)cc3)cn(C3CCC(O)CC3)c2n1 (stereo unspecified),–,205 nM (active) and 332 nM (active) and 662 nM (active),–
COc1ncc(Nc2ncc([C@@H](C)N3CCN(S(C)(=O)=O)CC3)cc2-c2nc(C)nc(N)n2)cc1F,–,20.5 nM (active),–
Clc1cc2c(NC3CCCC3)nnc(-c3ccncc3)c2cc1Cl,–,inactive,–
CCC(C)C(=O)OC1CC(O)C23C4OCC5(C(O)CC2C1(C)C(O)O4)C3C(=O)CC1(C)C(c2ccoc2)CC2OC215 (stereo unspecified),–,126 nM (active),–
C/C1=C\CC[C@]2(C)O[C@@H]2[C@H](O)[C@H](C(C)C)[C@H](OC(=O)/C=C/c2ccccc2)C1,–,–,-21.9%
CC(C)[C@@H](CS(=O)(=O)C(C)C)N1C(=O)[C@@](C)(CC(=O)O)C[C@H](c2cccc(Cl)c2)[C@H]1c1ccc(Cl)cc1,–,515 nM (active) and 662 nM (active),–
C[C@H](NC(c1cccc(C[P+](=O)O)c1)[C@H](C)O)c1ccc(Cl)c(Cl)c1 (stereo partly specified),inactive,–,–
CNS(=O)(=O)c1ccccc1Nc1nc(Nc2ccc(N3CCN(C)CC3)cc2OC)ncc1Cl,–,649 nM (active),–
CCC(C)C1NC(=O)C2CCCN2C(=O)C(NC(C)=O)C(C)OC(=O)C(Cc2ccc(OC)cc2)N(C)C(=O)C2CCCN2C(=O)C(C(C)C)NC1=O (stereo unspecified) (Ac-TPIVP[NMeY](Me); ester 1-C; configuration not given here),–,–,-28.9% [at 17.3 µM]
